39 sequences from the supplement of paper PMC6555819 can be followed below.

In the first assay the test system is PPARg:RXRa (NR concentration 180 nM, RXRa partner concentration 90 nM). Description: PBM binding z-score (relative to random genomic background probes); higher = stronger binding; sequences stand for … in GC…GCGATTGACAGCGTAGAATGAAGG
The essentials: (§1)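 Binding z-scores were set against random background probes. The data came from custom Agilent 4×180K protein-binding microarrays carrying double-stranded probes with 34-nt variable regions, incubated 1 h with ligand-free nuclear receptor dimers. Partner-specific antibodies detected binding, and scanned fluorescence was regression-normalized.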
In turn, CCTAGTGGGTCAGGAGGTCACACACCGGATATGA showed a PBM binding z-score of 7.91.

CCTACTGGGCAAAAAAGGTCATTGATGCCGATAA: the PBM binding z-score came out at 1.45.

Sequence TCTAGTTCGTCACGGAGGTCACACACGACGGGTA gave a PBM binding z-score of 2.17.

Consider CCTAGTTGGTCAAGGTCACGCACGCTATAGGTAC, for which the PBM binding z-score came out at 3.69.

Sequence ATATGTAGGTTAGCGGGGGTCATTCAGACTAGGC displayed a PBM binding z-score of 6.96.

Consider CCTAGATGGTCAGGAGGTCACACACCGGATATGA, for which the PBM binding z-score came out at 3.01.

For CCTAGTTGGTCAGGAAGTCACACACCGGATATGA, the PBM binding z-score stood at 0.696.

Consider CGTCAAAGTTAAAGGTAACGTAACAGAAAGCAGC, for which the PBM binding z-score was 1.59.

With CCTACTGGGCCATTCAGAGGTCACTGATCATATG, the PBM binding z-score was 2.57.

As to TAGCCTCGGTCATTCAGGGGCCAGTATAGAAAGC, the PBM binding z-score was -0.061.

Consider CAAACTAGGCCAAGGTCAAAGTCGGTTTGTGCCA, for which the PBM binding z-score was determined as 6.27.

For the sequence ATCGAAAGGTCGAGTTGAGTATAGAGAAAGGGAA, the PBM binding z-score was determined as 2.44.

The sequence CGTCAAAGTTCAAGGTAAAGTAACAGAAAGCAGC yielded a PBM binding z-score of 4.51.

With TCTAGTTGGTCACGGGGGTCACACACGACGGGTA, the PBM binding z-score is 5.57.

For CCTTACGGGTCACTTACAGGTTATAGCATTTGGA, the PBM binding z-score worked out at 3.07.

As for CCTACTGGGCCATTCAGAGGTCATCGATCATATG, the PBM binding z-score came out at 2.51.

In turn, CAAAATAGGTCAAGAGGTCAAAGTCCGCTTCCCG came in with a PBM binding z-score of 9.42.

The sequence TAGCCTAGGTCATGCGGGTCAGTATAGTGTCGGC showed a PBM binding z-score of 2.77.

GCTTACGGGTCAAAGGTTAAAGCATGAATAGAAT: the PBM binding z-score stood at 11.8.

Consider CGTCCAAGGTCAAAGGTCAGCGAAGAGATGACGG, for which the PBM binding z-score came out at 11.

ATCGAAAGGTCGACGAGGTGAGAATACACCGTTT yielded a PBM binding z-score of 3.21.

In turn, CGTCCAAGGGCAATGCTAGGTCAGTGAAAGCATT showed a PBM binding z-score of -0.00472.

Regarding GCTTACGGGTCAAAAGTTATAGCATGAATAGAAT, the PBM binding z-score was 6.49.

In turn, CCTACTGGGCCACGAAAGGTGATTGATTCAGTGA gave a PBM binding z-score of 2.08.

Turning to CTATGTAGGTTAAGGGGGTCATTGAGTTTGAAAG, the PBM binding z-score is 8.96.

ATCGAAAGGTCGTGAGGTGAGTTTACAGAAAGGC: the PBM binding z-score worked out at 4.

TCTACTTGGTCACGGAGGTCACACACGACGGGTA came in with a PBM binding z-score of 3.67.

The sequence TCGAGTAGGTTACGGGGGCGTTCAGGGATGAAGA had a PBM binding z-score of 4.72.

In the case of TATACAGGATCAAAGGCCAGAGTACGAATGTCGA, the PBM binding z-score worked out at 2.37.

As for CCTAGTTGGTCAAGGTCCCACACGCTATAGGTAC, the PBM binding z-score turned out to be 0.782.

CCCAGTAGGTTACGAGGGGGCATTCAGTGCGAAT: the PBM binding z-score is 3.75.

In turn, AGAATGGGGTTATTAAGATCAGGGAATTGCGGTC gave a PBM binding z-score of 3.31.

With ATCGAAAGGTCGTGAAGTGAGTATACAGAAAGGC, the PBM binding z-score was found to be 3.21.

In turn, GCTGCTAGGTCAGGTTGGTCAGCTAACGGGTACG registered a PBM binding z-score of 0.389.

Take CCTTACGGGTCACTGACAGCTTATAGCATTTGGA: the PBM binding z-score is 4.12.

With AGAATGAGGTTAGCAAAGATCAGGGAAACGCTTG, the PBM binding z-score came to 1.02.

CCTAGTTGGTCAGGGGGTCACACACCGGATATGA registered a PBM binding z-score of 5.04.

Consider AGTCGGAGGACAAAGGTCAGAGCTACGCCAGTGA, for which the PBM binding z-score was determined as 7.55.

A further assay deals with PPARg:RXRa 270nM:90nM, anti-RXR (NR concentration 270 nM, RXRa partner concentration 90 nM). The description is as above. Summed up: as §1
For the sequence CCTAGTGGGTCAGGAGGTCACACACCGGATATGA, the PBM binding z-score stood at 6.77.

The sequence CCTACTGGGCAAAAAAGGTCATTGATGCCGATAA had a PBM binding z-score of 2.78.

TCTAGTTCGTCACGGAGGTCACACACGACGGGTA: the PBM binding z-score is 3.67.

Sequence CCTAGTTGGTCAAGGTCACGCACGCTATAGGTAC showed a PBM binding z-score of 4.15.

Sequence ATATGTAGGTTAGCGGGGGTCATTCAGACTAGGC showed a PBM binding z-score of 6.71.

The sequence CCTAGATGGTCAGGAGGTCACACACCGGATATGA had a PBM binding z-score of 3.58.

Sequence CCTAGTTGGTCAGGAAGTCACACACCGGATATGA registered a PBM binding z-score of 0.592.

For the sequence CGTCAAAGTTAAAGGTAACGTAACAGAAAGCAGC, the PBM binding z-score was 2.59.

The sequence CCTACTGGGCCATTCAGAGGTCACTGATCATATG yielded a PBM binding z-score of 3.18.

The sequence TAGCCTCGGTCATTCAGGGGCCAGTATAGAAAGC showed a PBM binding z-score of -0.248.

The sequence CAAACTAGGCCAAGGTCAAAGTCGGTTTGTGCCA came in with a PBM binding z-score of 6.01.

For ATCGAAAGGTCGAGTTGAGTATAGAGAAAGGGAA, the PBM binding z-score was 2.9.

On to CGTCAAAGTTCAAGGTAAAGTAACAGAAAGCAGC, for which the PBM binding z-score was determined as 5.07.

Regarding CTATGTAGGTGAAGGGGGTCATTCAGTTTGAAAG, the PBM binding z-score worked out at 8.53.

For TCTAGTTGGTCACGGGGGTCACACACGACGGGTA, the PBM binding z-score came to 6.09.

CCTTACGGGTCACTTACAGGTTATAGCATTTGGA: the PBM binding z-score came out at 3.73.

As to CCTACTGGGCCATTCAGAGGTCATCGATCATATG, the PBM binding z-score amounted to 3.01.

Regarding CAAAATAGGTCAAGAGGTCAAAGTCCGCTTCCCG, the PBM binding z-score was 8.19.

In turn, TAGCCTAGGTCATGCGGGTCAGTATAGTGTCGGC came in with a PBM binding z-score of 3.43.

The sequence GCTTACGGGTCAAAGGTTAAAGCATGAATAGAAT showed a PBM binding z-score of 9.59.

Regarding CGTCCAAGGTCAAAGGTCAGCGAAGAGATGACGG, the PBM binding z-score turned out to be 8.69.

Sequence ATCGAAAGGTCGACGAGGTGAGAATACACCGTTT came in with a PBM binding z-score of 3.7.

In turn, CGTCCAAGGGCAATGCTAGGTCAGTGAAAGCATT gave a PBM binding z-score of 0.084.

Sequence GCTTACGGGTCAAAAGTTATAGCATGAATAGAAT registered a PBM binding z-score of 6.55.

CCTACTGGGCCACGAAAGGTGATTGATTCAGTGA registered a PBM binding z-score of 1.68.

Regarding CTATGTAGGTTAAGGGGGTCATTGAGTTTGAAAG, the PBM binding z-score turned out to be 7.92.

Consider ATCGAAAGGTCGTGAGGTGAGTTTACAGAAAGGC, for which the PBM binding z-score is 4.18.

Take TCTACTTGGTCACGGAGGTCACACACGACGGGTA: the PBM binding z-score was found to be 4.1.

Sequence TCGAGTAGGTTACGGGGGCGTTCAGGGATGAAGA had a PBM binding z-score of 4.75.

Regarding TATACAGGATCAAAGGCCAGAGTACGAATGTCGA, the PBM binding z-score was 3.11.

The sequence CCTAGTTGGTCAAGGTCCCACACGCTATAGGTAC returned a PBM binding z-score of 0.497.

Turning to CCCAGTAGGTTACGAGGGGGCATTCAGTGCGAAT, the PBM binding z-score came to 4.46.

On to AGAATGGGGTTATTAAGATCAGGGAATTGCGGTC, for which the PBM binding z-score stood at 3.5.

As to ATCGAAAGGTCGTGAAGTGAGTATACAGAAAGGC, the PBM binding z-score is 3.51.

GCTGCTAGGTCAGGTTGGTCAGCTAACGGGTACG registered a PBM binding z-score of 0.622.

In turn, CCTTACGGGTCACTGACAGCTTATAGCATTTGGA came in with a PBM binding z-score of 4.15.

Turning to AGAATGAGGTTAGCAAAGATCAGGGAAACGCTTG, the PBM binding z-score amounted to 0.909.

The sequence CCTAGTTGGTCAGGGGGTCACACACCGGATATGA showed a PBM binding z-score of 5.76.

Take AGTCGGAGGACAAAGGTCAGAGCTACGCCAGTGA: the PBM binding z-score was 7.07.
